Measured values from PubChem BioAssay AID651812 (National Center for Advancing Translational Sciences (NCATS), 2012).
The whole screen tested about 2,100 compounds, of which about 650 (31%) were called active. Inconclusive results (about 16%) are left out. The call rests on the fitted dose curve; in most records, active means well fitted inhibition curve with a large enough effect; inconclusive means small, poorly fitted or top-dose-only effect; inactive means flat fitted curve, though single readings scatter. Some of the results follow.

Experiment: qHTS for inhibitors of Vif-A3G interactions: Cherry picks; further: nearly all actives have a fitted effect of over 80% in size
Conditions: HeLa A3G-eYFP + Vif (tagged APOBEC3G with the HIV-1 protein that degrades it), 24 h; Potency: eYFP fluorescence increase; series mostly up to 36.9 µM
In short: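 HeLa cells stably expressing A3G-eYFP and Vif, cultured overnight then exposed to compounds at several concentrations for 24 hours at 37 C, 5% CO2; cellular yellow fluorescence (488 nm ex, 500-530 nm em) imaged on Acumen, MG132 positive control.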
Potency means the concentration at half of the fitted maximal effect.

SMILES	Potency
Cc1c(C(=O)C(=O)N2CCCc3ccccc32)c2ccccc2n1C	inactive
Cc1ccc2nc(C)c(C(=O)NN=C3CCCCCC3)n2c1	inactive
CCCCN(C)CC(O)Cn1cc(/C=C/C(=O)c2cccs2)c2ccccc21 (stereo unspecified)	20.6 µM (active)
CC(C)CN(CC(C)C)c1ccc(/C=C/c2ccnc3ccccc23)cc1	23.1 µM (active)
O=Cc1s/c(=N\S(=O)(=O)c2ccccc2)n(CCCCl)c1Cl	inactive
C(=C\c1c[nH]c2ccccc12)/c1nccc2ccccc12	14.6 µM (active)
CCOc1ccc(Br)cc1/C(C)=N\NC1=NCCN1	inactive
Cc1ccc(S(=O)(=O)N2CCCCC2CCNC(=O)C(=O)NCc2ccco2)cc1 (stereo unspecified)	inactive
COc1cccc(C2=CC(c3cccs3)n3nnnc3N2)c1 (stereo unspecified)	inactive
O=C1C=C(Nc2ccc(Cl)cc2Cl)CC(c2ccco2)C1 (stereo unspecified)	inactive
COC(=O)c1[nH]c2c(c1C(=O)OC)CCc1ccccc1-2	inactive
O=c1c(O)c(-c2cccs2)oc2ccccc12	2.59 µM (active)
Nc1c(C(=O)c2ccc(Cl)cc2)sc2nc3c(cc12)CCC3	18.4 µM (active)
COc1cc(-c2nc3ccc(C)cn3c2NCc2ccccc2)ccc1SC1CCCCC1	inactive
Cc1cc(/C=C/c2ccnc3ccccc23)ccc1N	18.4 µM (active)
Cc1cc(C)c2cc3c(N)c(C(=O)Nc4c(C)[nH]c(=O)[nH]c4=O)sc3nc2c1	18.4 µM (active)

SMILES	Potency
CCN(CC)c1ccc2c(c1)OC(N)=C(C#N)C2c1cccnc1 (stereo unspecified)	17.7 µM (active)
COc1ccccc1/C=C/C=N/NC(=O)c1cc(-c2ccc(C)o2)[nH]n1	inactive
N#CCC(=O)N/N=C/c1ccc(N2N=C(c3ccccc3)CC2c2ccccc2)cc1 (stereo unspecified)	20.6 µM (active)
COc1ccc(C)c(Cn2c(-c3nonc3N)nc3ccccc32)c1	inactive
CCOC(=O)c1cnc(-n2nc(C)cc2C)nc1NNc1nc(-c2ccccc2)cc(-c2ccccc2)n1	inactive
CN(/N=C/c1ccc(-c2ccc([N+](=O)[O-])cc2)o1)c1ccccc1	1.64 µM (active)
CC(C)(C)c1ccc(Cn2c(=O)cnc3ccccc32)cc1	inactive
CCOC(=O)c1c(NC(=O)c2ccc(S(=O)(=O)N3CCC(C)CC3)cc2)sc2c1CCN(C)C2	18.4 µM (active)
N#Cc1c(C(F)(F)F)cc(-c2ccco2)nc1SCc1ccccn1	16.4 µM (active)
COc1ccc(N=Cc2c(O)n(-c3cccc(C)n3)c(=O)c3ccccc23)c(OC)c1	13 µM (active)
COc1ccc(C)cc1NCc1cc(=O)oc2cc(-c3ccccc3)c(O)cc12	inactive
CCOC(=O)C1C(=O)C=C(/C=C/c2ccc(N(C)C)cc2)CC1c1ccccc1 (stereo unspecified)	6.51 µM (active)
CCc1ccc(C(=O)NC(=S)Nc2ccc(N3CCOCC3)cc2)cc1	inactive
CNc1ccc(/C=C/c2ccnc3ccccc23)cc1	18.4 µM (active)
COc1ccc(/C=C2\C(=O)NC(=S)N2C(=O)c2ccc(F)cc2)cc1	8.2 µM (active)
